Laboratory results as given in PubChem BioAssay (NCATS).
Records with an inconclusive call do not appear. Active and inactive are the calls of the source. The call rests on the fitted dose curve; in most records, active means well fitted cell-killing curve with a large enough effect; inconclusive means small, poorly fitted or top-dose-only effect, or effect the other way; inactive means flat fitted curve, though single readings scatter.

Assays:
Experiment in all cases: Primary qHTS to identify gynecologic anti-cancer compounds using libraries of approved drugs and bioactive compounds (AID 1345084); further: nearly all actives have a fitted effect of over 55% in size
Conditions in all cases: Gynecologic cancer cell panel viability, ATPlite luminescence, 48 h; series mostly up to 57.5 µM
OV90 = test system: OV90
Procedure, shortened: (§1)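 In this quantitative HTS, cell killing is estimated from loss of ATP-dependent luciferase light. Cells see five compound concentrations over a 48 h exposure.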

PA-1 = test system: PA-1
Procedure, shortened: as §1

SKOV3 = test system: SKOV3
Procedure, shortened: as §1

Tov-21-G = test system: Tov-21-G
Procedure, shortened: as §1

Tov112D = test system: Tov112D
Procedure, shortened: as §1
On the % scale 0 is the no-effect control and ±100 the full control effect.

CN1CCN(C2=Nc3ccccc3Nc3ccc(O)cc32)CC1
inactive: Potency (OV90) | Potency (PA-1) | Potency (SKOV3) | Potency (Tov-21-G) | Potency (Tov112D)

C[C@@H]1O[C@@H](OC2C(CO)OC(OCC3OC(OC(=O)[C@]45CCC(C)(C)CC4C4=CCC6[C@@]7(C)CC[C@@H](O)[C@](C)(C(=O)O)C7CC[C@@]6(C)[C@]4(C)CC5)C(O)C(O)C3O)C(O)C2O)[C@H](O)[C@H](O)[C@H]1O (stereo not given in full)
inactive: activity change, negative = cytotoxicity (OV90) 8.36% [at 11.6 µM] | activity change, negative = cytotoxicity (PA-1) 29.2% [at 11.6 µM] | activity change, negative = cytotoxicity (SKOV3) 5.25% [at 11.6 µM] | activity change, negative = cytotoxicity (Tov-21-G) 6.16% [at 11.6 µM] | activity change, negative = cytotoxicity (Tov112D) 2.63% [at 11.6 µM]

C=C1CC2C3(C)C(O)CC(=O)C(C)(C)C3C(O)C(OC(C)=O)C2(C)C2C(=O)OC(C)(C(=O)OC)C(=O)C12C (stereo not given)
inactive: Potency (OV90) | Potency (PA-1) | Potency (SKOV3) | Potency (Tov-21-G) | Potency (Tov112D)

N=C(N)c1ccc2nc(-c3cc(CC(=O)NC(CC(=O)O)C(=O)O)cc(-c4cc(S(N)(=O)=O)ccc4O)c3O)[nH]c2c1 (stereo not given)
inactive: Potency (OV90) | Potency (PA-1) | Potency (SKOV3) | Potency (Tov-21-G) | Potency (Tov112D)

COc1ccc(C2(O)c3ccccc3NC(=O)C2OC)cc1 (stereo not given)
inactive: Potency (OV90) | Potency (PA-1) | Potency (SKOV3) | Potency (Tov-21-G) | Potency (Tov112D)

C/C(=C\CC/C(C)=C/CC[C@]1(C)CCc2cc(O)cc(C)c2O1)CC/C=C(\C)C(=O)O
inactive: Potency (OV90) | Potency (PA-1) | Potency (SKOV3) | Potency (Tov-21-G) | Potency (Tov112D)

C[C@@H]1O[C@@H](O[C@H]2[C@H](O[C@H]3[C@H](O[C@H]4CC[C@@]5(C)C(CC[C@]6(C)C5CC=C5[C@@H]7CC(C)(C)C[C@@H](O)[C@]7(C)CC[C@]56C)C4(C)C)O[C@H](C(=O)O)[C@@H](O)[C@@H]3O)O[C@H](C(=O)O)[C@H](O)[C@@H]2O)[C@H](O)[C@H](O)[C@H]1O (stereo not given in full)
inactive: activity change, negative = cytotoxicity (OV90) 9.77% [at 11.6 µM] | activity change, negative = cytotoxicity (PA-1) 12.6% [at 11.6 µM] | activity change, negative = cytotoxicity (SKOV3) 6.58% [at 11.6 µM] | activity change, negative = cytotoxicity (Tov-21-G) 9.44% [at 11.6 µM] | activity change, negative = cytotoxicity (Tov112D) 4.96% [at 11.6 µM]

C=C1C(OC(C)=O)C(=O)C2C(C)(C)C(O)CCC2(C)C1CC(OC(C)=O)/C(C)=C/COC(C)=O (stereo not given)
inactive: Potency (OV90) | Potency (PA-1) | Potency (SKOV3) | Potency (Tov-21-G) | Potency (Tov112D)

CC1CC(O)/C=C/C(O)/C=C\C(=O)O1 (stereo not given)
inactive: Potency (OV90) | Potency (PA-1) | Potency (SKOV3) | Potency (Tov-21-G) | Potency (Tov112D)

CC1(C(=O)O)CC[C@]2(C(=O)OC3OC(CO)C(O)C(O)C3O)CC[C@]3(C)C(=CCC4[C@@]5(C)CC[C@H](OC6OCC(O)C(O)C6OC6OC(CO)C(O)C(O)C6O)C(C)(C)C5CC[C@]43C)C2C1 (stereo not given in full)
inactive: activity change, negative = cytotoxicity (OV90) -0.207% [at 11.6 µM] | activity change, negative = cytotoxicity (PA-1) -1.65% [at 11.6 µM] | activity change, negative = cytotoxicity (SKOV3) -6.88% [at 11.6 µM] | activity change, negative = cytotoxicity (Tov-21-G) 15.1% [at 11.6 µM] | activity change, negative = cytotoxicity (Tov112D) -1.55% [at 11.6 µM]

C=C1C(=O)O[C@@H]2CC(C)=C([C@@H](C)CCCOC(C)=O)[C@@H](O)[C@H]12
inactive: Potency (OV90) | Potency (PA-1) | Potency (SKOV3) | Potency (Tov-21-G) | Potency (Tov112D)

CC(=O)OCC1=CCC2C(C)(C)CCCC2(C)C12CCC(C)(CC(=O)O)O2 (stereo not given)
inactive: Potency (OV90) | Potency (PA-1) | Potency (SKOV3) | Potency (Tov-21-G) | Potency (Tov112D)

COC(=O)c1ccc(OC)cc1O[C@@H]1O[C@H](CO[C@@H]2OC[C@@H](O)[C@H](O)[C@H]2O)[C@@H](O)[C@H](O)[C@H]1O
inactive: Potency (OV90) | Potency (PA-1) | Potency (SKOV3) | Potency (Tov-21-G) | Potency (Tov112D)

O=C(O)[C@H](Cc1ccccc1)Oc1ccc(-c2ccccc2)cc1
inactive: Potency (OV90) | Potency (PA-1) | Potency (SKOV3) | Potency (Tov-21-G) | Potency (Tov112D)

C/C(=C\CC[C@H](CO)[C@@H]1CC[C@]2(C)C3=C(CC[C@@]12C)[C@@]1(C)CCC(=O)C(C)(C)C1CC3)C(=O)O (stereo not given in full)
inactive: Potency (OV90) | Potency (PA-1) | Potency (SKOV3) | Potency (Tov-21-G) | Potency (Tov112D)

CC(C)=C1C[C@@]2(C)C(=CC1=O)CC[C@@H](O)[C@@H]2C
inactive: Potency (OV90) | Potency (PA-1) | Potency (SKOV3) | Potency (Tov-21-G) | Potency (Tov112D)

O=C(O)Cc1cn([C@@H]2O[C@H](CO)[C@@H](O)[C@H](O)[C@H]2O[C@@H]2O[C@H](CO)[C@@H](O)[C@H](O)[C@H]2O)c2ccccc12
inactive: Potency (OV90) | Potency (PA-1) | Potency (SKOV3) | Potency (Tov-21-G) | Potency (Tov112D)

O=C(/C=C/c1ccc(O)c(O)c1)OC[C@H]1O[C@@H](OC2CCCCC2O)[C@H](O)[C@@H](O)[C@@H]1O (stereo not given in full)
inactive: Potency (OV90) | Potency (PA-1) | Potency (SKOV3) | Potency (Tov-21-G) | Potency (Tov112D)
